Among the test systems are HCT-15 colon; HT29 colon; SNB-75 CNS; SNB-19 CNS; U251 CNS; PC-3 prostate; SK-MEL-5 melanoma; UACC-62 melanoma; LOX IMVI melanoma; SK-MEL-28 melanoma.
What all share (experiment): NCI-60 one-dose screen, 48 h (100 = growth as untreated, 0 = no growth, -100 = all killed)
Conditions in all cases: 10 µM unless noted

This is part of a sample that, as a whole, favours compounds with a hit. Of some 83,000 tested, about 20% had one in any assay.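 Percent growth is the endpoint: 0 to 100 indicates growth inhibition (40 means 60% inhibition), 0 means no net growth, and negative values indicate cell death.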 A number with no mark means an inactive call. Calls of active or inactive are those of the source. Rule for the calls: active = growth percent below 10; inactive = the rest.

As for `O=C1/C(=C/c2ccc(Oc3ccccc3)cc2)N=C(c2ccccc2)N1CCc1cccs1`, the growth in the assay with HCT-15 colon is 92.4%; with HT29 colon, 35%; in the assay with SNB-75 CNS, 63.2%; in the assay with SNB-19 CNS it was 89%; in the assay with U251 CNS, 93.9%; in the assay with PC-3 prostate, 62.1%. For the same molecule, the growth in the assay with SK-MEL-5 melanoma was 95.2%; with UACC-62 melanoma it was 72%; in the assay with LOX IMVI melanoma, 62.1%; in the assay on SK-MEL-28 melanoma, 94%.

As to `Cn1c(=O)c2c(-c3ccccc3F)n(-c3ccc4c(c3)OCO4)cc2n(C)c1=O`, the growth with HCT-15 colon was 87.8%; in the assay on HT29 colon it was 112%; in the assay on SNB-75 CNS, 80.9%; with SNB-19 CNS it was 99.6%; in the assay on U251 CNS, 92.1%; in the assay with PC-3 prostate it was 74.7%. For the same molecule, the growth in the assay with SK-MEL-5 melanoma is 67.3%; with UACC-62 melanoma it was 86.2%; in the assay with LOX IMVI melanoma, 95.9%; with SK-MEL-28 melanoma it was 100%.

As to `COc1ccc(C2OCC(C)(C)CO2)cc1OC`, the growth with HCT-15 colon is 106%; in the assay with HT29 colon, 109%; in the assay with SNB-75 CNS it was 102%; with SNB-19 CNS, 112%; in the assay on U251 CNS it was 94.8%; with PC-3 prostate it was 95%. For the same molecule, the growth in the assay on SK-MEL-5 melanoma is 96.5%; in the assay on UACC-62 melanoma, 99.9%; in the assay with LOX IMVI melanoma it was 95.2%; in the assay on SK-MEL-28 melanoma it was 121%.

Turning to `O=C1NC(=S)S/C1=C\c1cccc([N+](=O)[O-])c1`, the growth in the assay with HCT-15 colon was 93.3%; with HT29 colon it was 109%; in the assay on SNB-75 CNS it was 83.8%; in the assay with SNB-19 CNS, 98%; in the assay with U251 CNS, 92.7%; in the assay on PC-3 prostate it was 88.1%. Further, the growth in the assay on SK-MEL-5 melanoma was 89.9%; in the assay on UACC-62 melanoma, 70%; with LOX IMVI melanoma, 88.9%; in the assay with SK-MEL-28 melanoma, 112%.

As to `COC(=O)c1c2c(c(C)[n+]([O-])c1C)C(=O)C(NCc1ccc(O)cc1)=CC2=O`, the growth was -43.4% (active) with HCT-15 colon; 3.68% (active) in the assay with HT29 colon; -29.5% (active) in the assay with SNB-75 CNS; -28.5% (active) in the assay on SNB-19 CNS; -0.0674% (active) in the assay with U251 CNS; 7.51% (active) with PC-3 prostate. Moreover, the growth was -99.7% (active) in the assay with SK-MEL-5 melanoma, -73.8% (active) in the assay with UACC-62 melanoma, -89.6% (active) with LOX IMVI melanoma and -3.61% (active) with SK-MEL-28 melanoma.

As for `COC(=O)c1c2c(c(C)[n+]([O-])c1C)C(=O)C=C(NCc1cccc(Cl)c1)C2=O`, the growth in the assay on HCT-15 colon was -66.9% (active); in the assay with HT29 colon it was 3.61% (active); in the assay with SNB-75 CNS it was -95.4% (active); in the assay on SNB-19 CNS, -53.4% (active); in the assay with U251 CNS, -20.7% (active); in the assay on PC-3 prostate it was -1.7% (active). Besides, the growth with SK-MEL-5 melanoma was -97.1% (active); in the assay with UACC-62 melanoma, -68% (active); with LOX IMVI melanoma, -57.5% (active); in the assay on SK-MEL-28 melanoma it was -1.27% (active).

`CC1SC(c2cccc(Oc3ccccc3)c2)N(CCc2cccs2)C1=O` (stereo not given): the growth in the assay with HCT-15 colon was -16.3% (active); in the assay on HT29 colon, -24.7% (active); in the assay on SNB-75 CNS, -11.7% (active); with SNB-19 CNS it was 11.9%; in the assay on U251 CNS, -25.7% (active); in the assay on PC-3 prostate, 2.18% (active). In addition, the growth in the assay on SK-MEL-5 melanoma was -100% (active); in the assay on UACC-62 melanoma it was -71.1% (active); with LOX IMVI melanoma it was -100% (active); in the assay with SK-MEL-28 melanoma, -57% (active).

Turning to `Cc1cc(NS(=O)(=O)c2ccc(NC(=O)COc3ccc(-c4cc5ccccc5[nH]4)cc3)cc2)no1`, the growth in the assay with HCT-15 colon was 24.7%; in the assay with HT29 colon it was 12.3%; in the assay on SNB-75 CNS it was -12.2% (active); in the assay with SNB-19 CNS, 29.6%; in the assay with U251 CNS, 20.8%; in the assay with PC-3 prostate, 13.3%. Moreover, the growth in the assay on SK-MEL-5 melanoma is 12.4%; in the assay on UACC-62 melanoma it was 31.4%; with LOX IMVI melanoma it was 4.54% (active); with SK-MEL-28 melanoma it was 18.9%.

As for `Clc1ccc(C2=Nc3cccc4cccc(c34)N2)cc1Cl`, the growth with HCT-15 colon was 70.2%; with HT29 colon, 101%; with SNB-75 CNS, 77.5%; in the assay with SNB-19 CNS, 70.3%; with U251 CNS, 104%; in the assay on PC-3 prostate, 65.8%. Further, the growth in the assay on SK-MEL-5 melanoma is 91.6%; in the assay on UACC-62 melanoma it was 109%; in the assay on LOX IMVI melanoma, 84%; in the assay on SK-MEL-28 melanoma it was 104%.

Take `O=c1c2cc(F)ccc2oc2c(NCCNCCO)nc3ccccc3c12`: the growth with HCT-15 colon was 28.1%; in the assay on HT29 colon it was 16.7%; in the assay on SNB-75 CNS, 50.2%; in the assay on SNB-19 CNS, 45.1%; in the assay on U251 CNS it was 36.1%; in the assay with PC-3 prostate, 38.6%. The growth was 61.6% in the assay on SK-MEL-5 melanoma, 77.7% in the assay with UACC-62 melanoma, 13.8% in the assay on LOX IMVI melanoma and 50.2% in the assay with SK-MEL-28 melanoma.

Consider `COc1ccc(Sc2ccc3[nH]c(=O)nc(N)c3c2)cc1`, for which the growth in the assay with HCT-15 colon is 103%; in the assay with HT29 colon it was 106%; in the assay with SNB-75 CNS it was 91.3%; in the assay on SNB-19 CNS, 94.1%; in the assay on U251 CNS, 94.3%; in the assay on PC-3 prostate it was 96.9%. Further, the growth with SK-MEL-5 melanoma was 103%; with UACC-62 melanoma, 105%; with LOX IMVI melanoma it was 99.7%; in the assay on SK-MEL-28 melanoma, 104%.

On to `COc1cc(CNCCN2C(=O)c3ccc4c5c(ccc(c35)C2=O)C(=O)N(CCNCc2cc(OC)c(OC)c(OC)c2)C4=O)cc(OC)c1OC`, for which the growth with HCT-15 colon is -66.2% (active); with HT29 colon it was -52.3% (active); in the assay with SNB-75 CNS it was -98% (active); in the assay on SNB-19 CNS, -79.8% (active); with U251 CNS, -68.1% (active); in the assay with PC-3 prostate it was -73.1% (active). For the same molecule, the growth was -87.7% (active) in the assay on SK-MEL-5 melanoma, -92.4% (active) in the assay with UACC-62 melanoma, -99% (active) with LOX IMVI melanoma and -89.3% (active) with SK-MEL-28 melanoma.

In the case of `COc1ccc(/C=C2\SC(=O)N(CN3CCN(c4cc5c(cc4F)c(=O)c(C(=O)O)cn5C4CC4)CC3)C2=O)cc1`, the growth in the assay with HCT-15 colon is 106%; in the assay on HT29 colon it was 111%; in the assay on SNB-75 CNS it was 85.1%; in the assay with SNB-19 CNS it was 100%; in the assay on U251 CNS it was 99.8%; in the assay with PC-3 prostate, 97.6%. In addition, the growth was 97.2% in the assay with SK-MEL-5 melanoma, 98.1% in the assay on UACC-62 melanoma, 79.9% with LOX IMVI melanoma and 112% in the assay with SK-MEL-28 melanoma.

Consider `CCCCc1ccc(NC(=O)C(F)(F)F)cc1`, for which the growth with HCT-15 colon is 105%; in the assay with HT29 colon, 99.8%; in the assay on SNB-75 CNS it was 102%; in the assay with SNB-19 CNS it was 106%; in the assay with U251 CNS it was 97.4%; with PC-3 prostate, 101%. Besides, the growth in the assay with SK-MEL-5 melanoma was 106%; in the assay on UACC-62 melanoma it was 99.9%; in the assay with LOX IMVI melanoma, 95.5%; with SK-MEL-28 melanoma, 112%.

As to `COc1ccc(/C=N/NC(=O)c2cnn3c2NC(c2ccccc2)C3)cc1OC1CCCC1` (stereo not given), the growth in the assay with HCT-15 colon is 70%; in the assay on HT29 colon, 90.6%; in the assay with SNB-75 CNS it was 84.3%; with SNB-19 CNS, 87.7%; in the assay on U251 CNS, 83%; in the assay on PC-3 prostate, 79.1%. Moreover, the growth in the assay with SK-MEL-5 melanoma was 78.8%; in the assay on UACC-62 melanoma, 83%; in the assay with LOX IMVI melanoma it was 85.2%; with SK-MEL-28 melanoma, 108%.

Values taken from PubChem BioAssay (NCI).
